According to PubChem BioAssay AID1159580 (chemical genetic matrix, 2015):
Several values for one entry are separate records, joined by “and”; a condition that tells them apart may be missing. Equal values may be shown once. Among all 5,500 compounds or so, about 2,000 (36%) were called active. Inconclusive results (about 18%) are left out. Rule as the data show it: active = normalized growth mostly below about 0.91 (no sharp cut-off); inconclusive = no clear call, values can overlap the other calls; inactive = mostly above about 0.92. Some of the results follow.

Assay: chemical genetic growth profiling, strain panel (AID 1159580);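 also: tested at 20 µM; growth read once vehicle control cultures reached saturation at 30 °C; 1 = growth at the plate median or of vehicle wells; lower values mean less growth of the strain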
Conditions: S. cerevisiae deletion strains, growth OD

Measured: normalized growth

COC(=O)[C@@H]1OC(=O)[C@H]2O[C@@]23[C@@]1(C)CCC1[C@@]2(C)CCC(=O)C(C)(C)C2C[C@@H](OC(C)=O)[C@]13C (some centres not stated)
inactive: locus YAL021C, strain ccr4, hits give low values 1.04 | locus YAL026C, strain drs2, hits give low values 0.992 | locus YAL030W, strain snc1, hits give low values 0.989 | locus YBL061C, strain skt5, hits give low values 0.994 | locus YBR009C, strain hhf1, hits give low values 1.03 | locus YBR021W, strain FUR4, hits give low values 0.997 | locus YBR023C, strain chs3, hits give low values 1 | locus YBR171W, strain sec66, hits give low values 0.959 | locus YBR229C, strain ROT2, hits give low values 1.01 | locus YBR231C, strain swc5, hits give low values 0.974 | locus YBR279W, strain paf1, hits give low values 1.02 | locus YCL011C, strain gbp2, hits give low values 0.998 | locus YCL016C, strain dcc1, hits give low values 1.03 | locus YCL029C, strain bik1, hits give low values 0.997 | locus YCL069W, strain vba3, hits give low values 0.987 | locus YCR088W, strain abp1, hits give low values 0.972 | locus YDL005C, strain med2, hits give low values 0.969 | locus YDL035C, strain GPR1, hits give low values 0.998 | locus YDL040C, strain nat1, hits give low values 0.987 | locus YDL074C, strain BRE1, hits give low values 1.01 | locus YDL101C, strain DUN1, hits give low values 1.02 | locus YDL134C, strain PPH21, hits give low values 1.01 | locus YDL185W, strain tfp1, hits give low values 1.01 | locus YDL192W, strain arf1, hits give low values 0.988 | locus YDR001C, strain nth1, hits give low values 0.983 | locus YDR069C, strain doa4, hits give low values 0.953 | locus YDR101C, strain arx1, hits give low values 0.993 | locus YDR137W, strain rgp1, hits give low values 1 | locus YDR159W, strain sac3, hits give low values 0.92 | locus YDR162C, strain NBP2, hits give low values 0.999 | locus YDR195W, strain ref2 0.926 | locus YDR297W, strain sur2, hits give low values 1 | locus YDR318W, strain mcm21, hits give low values 1.01 | locus YDR334W, strain swr1, hits give low values 0.967 | locus YDR388W, hits give low values 1.01 | locus YDR392W, strain spt3, hits give low values 0.993 | locus YDR502C, strain sam2, hits give low values 1.02 | locus YEL003W, strain gim4, hits give low values 0.986 | locus YEL037C, strain rad23, hits give low values 0.974 | locus YEL061C, strain CIN8 (second series), hits give low values 0.975 | locus YEL061C, strain CIN8, hits give low values 1 | locus YER015W, strain faa2, hits give low values 0.98 | locus YER016W, strain bim1, hits give low values 0.98 | locus YER110C, hits give low values 1 | locus YER111C, strain swi4, hits give low values 0.984 | locus YER155C, strain BEM2 (second series), hits give low values 1.01 | locus YER155C, strain BEM2, hits give low values 1.01 | locus YER167W, strain BCK2, hits give low values 0.988 | locus YFR010W, strain ubp6, hits give low values 0.966 | locus YGL078C, strain dbp3, hits give low values 1.02 | locus YGL086W, strain mad1, hits give low values 1 | locus YGL167C, strain pmr1, hits give low values 0.993 | locus YGL173C, strain kem1, hits give low values 0.985 | locus YGL227W, strain vid30, hits give low values 0.986 | locus YGL240W, strain doc1, hits give low values 0.953 | locus YGL248W, strain PDE1, hits give low values 1.02 | locus YGL253W, strain hxk2, hits give low values 0.958 | locus YGR135W, strain pre9, hits give low values 1.06 | locus YGR252W, strain gcn5, hits give low values 1.05 | locus YHR013C, strain ard1, hits give low values 1 | locus YHR027C, strain rpn1, hits give low values 0.976 | locus YHR030C, strain SLT2, hits give low values 1 and 0.997 | locus YHR079C, strain IRE1 (second series), hits give low values 1.01 | locus YHR079C, strain IRE1, hits give low values 0.999 | locus YHR094C, strain hxt1, hits give low values 1.02 | locus YHR129C, strain ARP1, hits give low values 1.01 | locus YHR142W, strain chs7, hits give low values 0.976 | locus YHR200W, strain rpn10, hits give low values 1.02 | locus YIL066C, strain RNR3, hits give low values 0.984 | locus YIL073C, strain SPO22, hits give low values 0.998 | locus YIL125W, strain kgd1, hits give low values 1 | locus YIR030C, strain dcg1, hits give low values 0.998 | locus YJL092W, strain hpr5, hits give low values 0.971 | locus YJL095W, strain BCK1 (second series), hits give low values 0.964 | locus YJL095W, strain BCK1, hits give low values 1.03 and 0.994 | locus YJL115W, strain asf1, hits give low values 0.965 | locus YJL129C, strain trk1, hits give low values 0.939 | locus YJL134W, strain LCB3, hits give low values 0.994 | locus YJL154C, strain vps35, hits give low values 0.989 | locus YJL164C, strain tpk1, hits give low values 1.03 | locus YJL166W, strain qcr8, hits give low values 0.972 | locus YJL168C, strain set2, hits give low values 1.01 | locus YJL187C, strain SWE1 (second series), hits give low values 1.04 | locus YJR066W, strain TOR1, hits give low values 0.912 | locus YKL009W, strain mrt4, hits give low values 0.977 | locus YKL068W, hits give low values 0.998 | locus YKL085W, strain MDH1 (second series), hits give low values 0.998 | locus YKL085W, strain MDH1, hits give low values 0.998 | locus YKL160W, strain elf1, hits give low values 1.07 | locus YKL190W, strain CNB1, hits give low values 1 | locus YKR001C, strain vps1, hits give low values 0.994 | locus YKR026C, strain gcn3, hits give low values 0.966 | locus YKR091W, strain srl3, hits give low values 0.992 | locus YLL001W, strain dnm1, hits give low values 0.992 | locus YLL026W, hits give low values 0.981 | locus YLL041C, strain sdh2, hits give low values 0.98 | locus YLR027C, strain aat2, hits give low values 0.99 | locus YLR039C, strain RIC1, hits give low values 1.03 | locus YLR058C, strain SHM2, hits give low values 1.01 | locus YLR102C, strain apc9, hits give low values 1 | locus YLR113W, strain HOG1, hits give low values 1.01 | locus YLR221C, strain rsa3, hits give low values 0.987 | locus YLR258W, strain gsy2, hits give low values 1 | locus YLR262C, strain YPT6 (second series), hits give low values 1 | locus YLR268W, strain sec22, hits give low values 0.991 | locus YLR320W, strain mms22, hits give low values 0.995 | locus YLR342W, strain FKS1 (second series), hits give low values 1.04 | locus YLR342W, strain FKS1, hits give low values 0.992 | locus YLR357W, strain rsc2, hits give low values 0.967 | locus YLR370C, strain arc18, hits give low values 0.989 | locus YLR371W, strain rom2, hits give low values 0.997 | locus YLR384C, strain iki3, hits give low values 0.985 | locus YLR418C, strain cdc73, hits give low values 1.04 | locus YML016C, strain PPZ1, hits give low values 1 | locus YML032C, strain rad52, hits give low values 0.996 | locus YML120C, strain ndi1, hits give low values 1.01 | locus YML124C, strain tub3, hits give low values 1.01 | locus YMR058W, strain fet3, hits give low values 0.993 | locus YMR078C, strain ctf18, hits give low values 1.01 | locus YMR125W, strain sto1, hits give low values 0.983 | locus YMR129W, hits give low values 0.987 | locus YMR205C, strain PFK2, hits give low values 1.01 | locus YMR223W, strain ubp8, hits give low values 1.01 | locus YMR231W, strain pep5, hits give low values 0.981 | locus YMR307W, strain GAS1, hits give low values 0.917 | locus YNL067W, strain RPL9B, hits give low values 1.04 | locus YNL071W, strain lat1, hits give low values 0.976 | locus YNL153C, strain GIM3, hits give low values 1.03 | locus YNL183C, strain NPR1, hits give low values 0.929 | locus YNL209W, strain ssb2, hits give low values 0.982 | locus YNL233W, strain BNI4, hits give low values 1.02 | locus YNL248C, strain rpa49, hits give low values 0.907 | locus YNL250W, strain rad50, hits give low values 1.03 | locus YNL271C, strain bni1, hits give low values 1.01 | locus YNL298W, strain CLA4, hits give low values 0.993 | locus YNL307C, strain MCK1, hits give low values 1.02 | locus YNL322C, strain KRE1 (second series), hits give low values 0.959 | locus YNR049C, strain mso1, hits give low values 0.966 | locus YNR052C, strain pop2, hits give low values 1.03 | locus YOL006C, strain TOP1, hits give low values 1.02 | locus YOL012C, strain htz1 1.17 | locus YOL147C, strain pex11, hits give low values 0.998 | locus YOR001W, strain rrp6, hits give low values 0.909 | locus YOR061W, strain CKA2, hits give low values 0.987 | locus YOR069W, strain VPS5, hits give low values 0.999 | locus YOR070C, strain gyp1, hits give low values 1 | locus YOR080W, strain dia2, hits give low values 0.978 | locus YOR083W, strain WHI5, hits give low values 1.08 | locus YOR106W, strain vam3, hits give low values 1.03 | locus YOR136W, strain idh2, hits give low values 1.01 | locus YOR144C, strain elg1, hits give low values 1 | locus YOR184W, strain ser1, hits give low values 0.981 | locus YOR231W, strain MKK1, hits give low values 0.98 | locus YOR265W, strain rbl2, hits give low values 0.976 | locus YOR270C, strain vph1, hits give low values 1.02 | locus YOR290C, strain snf2, hits give low values 0.996 | locus YOR316C, strain cot1, hits give low values 1.01 | locus YPL051W, strain arl3, hits give low values 1.02 | locus YPL078C, strain atp4, hits give low values 1.04 | locus YPL106C, strain sse1, hits give low values 0.997 | locus YPL240C, strain hsp82, hits give low values 0.976 | locus YPL256C, strain CLN2, hits give low values 0.979 | locus YPR119W, strain clb2, hits give low values 1.01 | locus YPR141C, strain kar3, hits give low values 1.01 | locus YPR163C, strain tif3, hits give low values 1.01 | locus YPR167C, strain met16, hits give low values 1.02 | strain wtn01, hits give low values 0.998
